Measured values from PubChem BioAssay (NCI).
The panel holds about 79,000 compounds, 15% with a hit somewhere; the sample as a whole holds those more often. A number with no mark means an inactive call. Calls of active or inactive are those of the source. Rule as the data show it: active = growth inhibition above about 70%; inactive = the rest.

Columns and labels:
[1] = NCI Yeast Anticancer Drug Screen. Data for the wt1 strain (AID 149);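 also: 0% = growth of vehicle-treated wt1 cultures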; settings: S. cerevisiae wt1 strain (SPY 50644) growth inhibition, active compounds read high
How it was run: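 Readout: yeast growth inhibition, normalised to vehicle controls, in the wt1 strain exposed to test compounds.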

[2] = NCI Yeast Anticancer Drug Screen. Data for the rad50EPP+ strain (AID 151);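 also: 0% = growth of vehicle-treated control cultures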; settings: S. cerevisiae rad50 mutant strain, active compounds read high
How it was run: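 Genetically defined yeast (rad50EPP+, DNA damage repair alteration) is grown with compound, and inhibition of growth is expressed relative to vehicle-treated controls.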

[3] = NCI Yeast Anticancer Drug Screen. Data for the mgt1 strain (AID 153); settings: S. cerevisiae mgt1 mutant growth inhibition, active compounds read high
How it was run: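 In the mgt1 strain, test compounds were added and growth inhibition was determined relative to vehicle-treated controls.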

[4] = NCI Yeast Anticancer Drug Screen. Data for the rad50 strain (AID 155);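 also: 0% = growth of vehicle-only cultures of the same strain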; settings: S. cerevisiae rad50 strain growth inhibition, active compounds read high
How it was run: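 Compounds were tested on a yeast strain with an engineered DNA damage repair alteration; the reported value is growth inhibition normalised to vehicle treatment.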

[5] = NCI Yeast Anticancer Drug Screen. Data for the mec2-1 strain (AID 157); settings: S. cerevisiae mec2-1 strain, active compounds read high
How it was run: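 Each compound was tested on mec2-1 yeast, a strain altered in DNA damage repair or cell cycle control. Growth inhibition is reported relative to vehicle.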

[6] = NCI Yeast Anticancer Drug Screen. Data for the rad14 strain (AID 159);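 also: 0% = growth of vehicle-treated control cultures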; settings: S. cerevisiae rad14 strain growth inhibition, active compounds read high
How it was run: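 Compound-treated yeast with a defined DNA-repair lesion; growth inhibition normalised to vehicle-treated cultures.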

[7] = NCI Yeast Anticancer Drug Screen. Data for the sgs1 mgt1 strain (AID 161);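 also: 0% = growth of cultures given vehicle only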; settings: S. cerevisiae sgs1 mgt1 strain, active compounds read high
How it was run: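 Mutant yeast exposed to compound; growth scored against vehicle-only wells.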

[8] = NCI Yeast Anticancer Drug Screen. Data for the CLN2oe strain (AID 163);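 also: 0% = growth of vehicle-only control cultures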; settings: S. cerevisiae CLN2oe strain, active compounds read high
How it was run: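 First, the altered yeast strain was treated with each compound; second, its growth was measured; finally, inhibition was derived by comparison with vehicle controls.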

[9] = NCI Yeast Anticancer Drug Screen. Data for the cln2 rad14 strain (AID 165);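 also: 0% = growth equal to vehicle treated cultures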; settings: S. cerevisiae cln2 rad14 strain, active compounds read high
How it was run: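 Test compounds were added to cln2 rad14 yeast cultures; inhibition of growth was then determined by comparison with vehicle treatment.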

[10] = NCI Yeast Anticancer Drug Screen. Data for the bub3 strain (AID 167); settings: S. cerevisiae bub3 mutant strain, active compounds read high
How it was run: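 Growth of a checkpoint-deficient yeast mutant is measured after compound exposure. Values represent inhibition relative to vehicle.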

[11] = NCI Yeast Anticancer Drug Screen. Data for the wt2 strain (AID 169);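 also: 0% = growth of vehicle-treated yeast cultures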; settings: S. cerevisiae wt2 strain growth inhibition, active compounds read high
How it was run: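 The panel's yeast strains carry defined changes in DNA repair or cell cycle genes. Each strain is grown with compound, and growth loss is scored relative to vehicle.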

[12] = NCI Yeast Anticancer Drug Screen. Data for the mlh1 strain (AID 171);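 also: 0% = growth of vehicle-treated control cultures of the same strain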; settings: S. cerevisiae mlh1 strain growth inhibition, active compounds read high
How it was run: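 Inhibition values reflect reduced yeast growth in the presence of compound, referenced to vehicle controls, using a strain chosen for its alteration in DNA repair or cell cycle control.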

[13] = NCI Yeast Anticancer Drug Screen. Data for the sgs1 strain (AID 173);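 also: 0% = growth of vehicle-only control cultures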; settings: S. cerevisiae sgs1 mutant, active compounds read high
How it was run: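 Vehicle-treated cultures served as reference for growth inhibition of a yeast strain altered in DNA damage repair or cell cycle control after compound exposure.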

[14] = NCI Yeast Anticancer Drug Screen. Data for the mlh1 rad18 strain (AID 175); settings: S. cerevisiae mlh1 rad18 strain growth inhibition, active compounds read high
How it was run: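 Inhibition values reflect reduced growth of mutant yeast versus vehicle-treated controls following compound exposure; the mutations affect DNA damage repair.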

[15] = NCI Yeast Anticancer Drug Screen. Data for the rad18 strain (AID 177); settings: S. cerevisiae rad18 mutant growth inhibition, active compounds read high
How it was run: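 Steps: expose repair-mutant yeast to compound; measure growth; express as inhibition relative to vehicle control.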

[16] = at 5.0 µM (retest, dose inferred, filed as 0.5)
[17] = at 50.0 µM (retest, dose inferred, filed as 5.0)

CCSc1c2ccccc2c(-c2nc(F)nc(F)n2)n1CCc1ccccc1
growth inhibition ([1]; at 1.2 µM): -7%
growth inhibition ([1]; at 3.7 µM): -4%
growth inhibition ([1]; at 11.0 µM): 10%
growth inhibition ([1]; at 33.0 µM): 80% (active)
growth inhibition ([1]; at 100.0 µM): 97% (active)
growth inhibition ([2]; at 1.2 µM): -22%
growth inhibition ([2]; at 3.7 µM): -17%
growth inhibition ([2]; at 11.0 µM): -22%
growth inhibition ([2]; at 33.0 µM): -15%
growth inhibition ([2]; at 100.0 µM): 3%
growth inhibition ([3]; at 1.2 µM): -27%
growth inhibition ([3]; at 3.7 µM): -32%
growth inhibition ([3]; at 11.0 µM): -29%
growth inhibition ([3]; at 33.0 µM): 81% (active)
growth inhibition ([3]; at 100.0 µM): 97% (active)
growth inhibition ([4]; at 1.2 µM): -30%
growth inhibition ([4]; at 3.7 µM): -10%
growth inhibition [4, 16]: -23%
growth inhibition ([4]; at 11.0 µM): -6%
growth inhibition ([4]; at 33.0 µM): 72% (active)
growth inhibition [4, 17]: 52%
growth inhibition ([4]; at 50.0 µM): 87% (active)
growth inhibition ([4]; at 100.0 µM): 96% (active)
growth inhibition ([5]; at 1.2 µM): -14%
growth inhibition ([5]; at 3.7 µM): -17%
growth inhibition [5, 16]: -43%
growth inhibition ([5]; at 11.0 µM): -4%
growth inhibition ([5]; at 33.0 µM): 78% (active)
growth inhibition [5, 17]: 0%
growth inhibition ([5]; at 50.0 µM): 80.7% (active)
growth inhibition ([5]; at 100.0 µM): 98% (active)
growth inhibition ([6]; at 1.2 µM): -17%
growth inhibition ([6]; at 3.7 µM): -12%
growth inhibition ([6]; at 11.0 µM): 2%
growth inhibition ([6]; at 33.0 µM): 84% (active)
growth inhibition ([6]; at 100.0 µM): 97% (active)
growth inhibition [7, 16]: -15%
growth inhibition [7, 17]: 70% (active)
growth inhibition ([7]; at 50.0 µM): 87.7% (active)
growth inhibition ([8]; at 1.2 µM): -24%
growth inhibition ([8]; at 3.7 µM): -20%
growth inhibition ([8]; at 11.0 µM): 4%
growth inhibition ([8]; at 33.0 µM): 89% (active)
growth inhibition ([8]; at 100.0 µM): 97% (active)
growth inhibition [9, 16]: 19%
growth inhibition [9, 17]: 70% (active)
growth inhibition ([9]; at 50.0 µM): 86.6% (active)
growth inhibition ([10]; at 1.2 µM): -11%
growth inhibition ([10]; at 3.7 µM): -21%
growth inhibition [10, 16]: 0%
growth inhibition ([10]; at 11.0 µM): -3%
growth inhibition ([10]; at 33.0 µM): 82% (active)
growth inhibition [10, 17]: 88% (active)
growth inhibition ([10]; at 50.0 µM): 86% (active)
growth inhibition ([10]; at 100.0 µM): 97% (active)
growth inhibition ([11]; at 1.2 µM): -1%
growth inhibition ([11]; at 3.7 µM): -2%
growth inhibition ([11]; at 11.0 µM): 4%
growth inhibition ([11]; at 33.0 µM): 77% (active)
growth inhibition ([11]; at 100.0 µM): 98% (active)
growth inhibition ([12]; at 1.2 µM): -41%
growth inhibition ([12]; at 3.7 µM): -34%
growth inhibition ([12]; at 11.0 µM): -22%
growth inhibition ([12]; at 33.0 µM): 75% (active)
growth inhibition ([12]; at 100.0 µM): 97% (active)
growth inhibition ([13]; at 1.2 µM): 34%
growth inhibition ([13]; at 3.7 µM): 32%
growth inhibition ([13]; at 11.0 µM): 39%
growth inhibition ([13]; at 33.0 µM): 79% (active)
growth inhibition ([13]; at 100.0 µM): 98% (active)
growth inhibition [14, 16]: -12%
growth inhibition [14, 17]: 77% (active)
growth inhibition ([14]; at 50.0 µM): 81.3% (active)
growth inhibition ([15]; at 1.2 µM): -5%
growth inhibition ([15]; at 3.7 µM): 0%
growth inhibition ([15]; at 11.0 µM): 7%
growth inhibition ([15]; at 33.0 µM): 75% (active)
growth inhibition ([15]; at 100.0 µM): 97% (active)

Nc1ccc2ncc(Nc3ccc(Cl)c(Cl)c3)nc2c1
growth inhibition ([1]; at 1.2 µM): -19%
growth inhibition ([1]; at 3.7 µM): 1%
growth inhibition ([1]; at 11.0 µM): 49%
growth inhibition ([1]; at 33.0 µM): 95% (active)
growth inhibition ([1]; at 100.0 µM): 96% (active)
growth inhibition ([2]; at 1.2 µM): -11%
growth inhibition ([2]; at 3.7 µM): -6%
growth inhibition ([2]; at 11.0 µM): 11%
growth inhibition ([2]; at 33.0 µM): 37%
growth inhibition ([2]; at 100.0 µM): 59%
growth inhibition ([3]; at 1.2 µM): -32%
growth inhibition ([3]; at 3.7 µM): -27%
growth inhibition ([3]; at 11.0 µM): 69%
growth inhibition ([3]; at 33.0 µM): 96% (active)
growth inhibition ([3]; at 100.0 µM): 97% (active)
growth inhibition ([4]; at 1.2 µM): 3%
growth inhibition ([4]; at 3.7 µM): 10%
growth inhibition [4, 16]: 1%
growth inhibition ([4]; at 11.0 µM): 70% (active)
growth inhibition ([4]; at 33.0 µM): 96% (active)
growth inhibition [4, 17]: 95% (active)
growth inhibition ([4]; at 50.0 µM): 85% (active)
growth inhibition ([4]; at 100.0 µM): 96% (active)
growth inhibition ([5]; at 1.2 µM): -6%
growth inhibition ([5]; at 3.7 µM): -16%
growth inhibition [5, 16]: 28%
growth inhibition ([5]; at 11.0 µM): 53%
growth inhibition ([5]; at 33.0 µM): 96% (active)
growth inhibition [5, 17]: 98% (active)
growth inhibition ([5]; at 50.0 µM): 86% (active)
growth inhibition ([5]; at 100.0 µM): 97% (active)
growth inhibition ([6]; at 1.2 µM): -20%
growth inhibition ([6]; at 3.7 µM): -9%
growth inhibition ([6]; at 11.0 µM): 73% (active)
growth inhibition ([6]; at 33.0 µM): 97% (active)
growth inhibition ([6]; at 100.0 µM): 96% (active)
growth inhibition [7, 16]: 12%
growth inhibition [7, 17]: 95% (active)
growth inhibition ([7]; at 50.0 µM): 89% (active)
growth inhibition ([8]; at 1.2 µM): -17%
growth inhibition ([8]; at 3.7 µM): -6%
growth inhibition ([8]; at 11.0 µM): 69%
growth inhibition ([8]; at 33.0 µM): 97% (active)
growth inhibition ([8]; at 100.0 µM): 97% (active)
growth inhibition [9, 16]: 42%
growth inhibition [9, 17]: 95% (active)
growth inhibition ([9]; at 50.0 µM): 73.7% (active)
growth inhibition ([10]; at 1.2 µM): -13%
growth inhibition ([10]; at 3.7 µM): -3%
growth inhibition [10, 16]: 44%
growth inhibition ([10]; at 11.0 µM): 54%
growth inhibition ([10]; at 33.0 µM): 96% (active)
growth inhibition [10, 17]: 97% (active)
growth inhibition ([10]; at 50.0 µM): 87.2% (active)
growth inhibition ([10]; at 100.0 µM): 96% (active)
growth inhibition ([11]; at 1.2 µM): -15%
growth inhibition ([11]; at 3.7 µM): 0%
growth inhibition ([11]; at 11.0 µM): 57%
growth inhibition ([11]; at 33.0 µM): 97% (active)
growth inhibition ([11]; at 100.0 µM): 97% (active)
growth inhibition ([12]; at 1.2 µM): -4%
growth inhibition ([12]; at 3.7 µM): 4%
growth inhibition ([12]; at 11.0 µM): 75% (active)
growth inhibition ([12]; at 33.0 µM): 96% (active)
growth inhibition ([12]; at 100.0 µM): 97% (active)
growth inhibition ([13]; at 1.2 µM): 0%
growth inhibition ([13]; at 3.7 µM): 17%
growth inhibition ([13]; at 11.0 µM): 78% (active)
growth inhibition ([13]; at 33.0 µM): 97% (active)
growth inhibition ([13]; at 100.0 µM): 97% (active)
growth inhibition [14, 16]: 44%
growth inhibition [14, 17]: 98% (active)
growth inhibition ([14]; at 50.0 µM): 80.5% (active)
growth inhibition ([15]; at 1.2 µM): -13%
growth inhibition ([15]; at 3.7 µM): -9%
growth inhibition ([15]; at 11.0 µM): 11%
growth inhibition ([15]; at 33.0 µM): 97% (active)
growth inhibition ([15]; at 100.0 µM): 98% (active)
